Results taken from PubChem BioAssay AID779 (Sanford-Burnham Center for Chemical Genomics, 2007).
Unmarked numbers belong to inactive results. No rule for the calls is given here.

assay: placental alkaline phosphatase inhibitors, dose response, counter-screen, biochemical, colorimetric (AID 779); conditions: PLAP counter-screen, colorimetric OD read-out

Structure (SMILES)	IC50 [µM]
CC(C)(C)C(=O)c1sc2nc(-c3cccs3)cc(C(F)(F)F)c2c1N	> 50
COc1cc(/C=C2\SC(=S)N(Nc3ccccc3)C2=O)cc(OC)c1OC	> 50
O=C1/C(=C\c2ccco2)SC(=S)N1Cc1ccccc1	> 50
CC(C)C1Cc2c(C#N)c(N)sc(=S)c2CO1 (configuration not stated)	> 50
O=[N+]([O-])c1ccc(N2N=C(c3ccco3)CC2c2ccccc2)cc1 (configuration not stated)	> 50
Cc1ccc(C)c(OCc2nnc(N)s2)c1	> 50
CCN1/C(=C/c2ccc3cccc(C)c3[n+]2CC)Sc2ccccc21	> 50
Cc1ccsc1/C=C/C1=Cc2c(sc(NC(=O)CSc3n[nH]c(N)n3)c2C#N)C(C)(C)C1	> 50
CCC(C)N1C(=O)/C(=C/c2c(NCCCOC(C)C)nc3c(C)cccn3c2=O)SC1=S (configuration not stated)	> 50
CCCCCn1nc(-c2ccccc2)c2nc3ccccc3nc21	> 50
CCn1c(COc2ccccc2C)nnc1SCC(=O)Nc1cc(C)on1	> 50
COc1ccc2sc3ccccc3c(=O)c2c1OC	> 50
CN(C)c1ccc(/C=C/C=C2/SC(=S)N(c3ccccc3)C2=O)cc1	> 50
O=C(O)c1ccc(CN(c2ccccn2)S(=O)(=O)c2ccccc2)cc1	> 50
Clc1ccccc1CSc1nnc(-c2ccco2)c(-c2ccco2)n1	> 50
COc1ccc2oc(/C=C/N(C)C)c(C(=O)c3ccc(Cl)cc3)c2c1	> 50

Structure (SMILES)	IC50 [µM]
Oc1ccc(-c2cn3c(n2)SCC3)cc1O	> 50
COC(=O)Sc1nnc(-c2ccc(Br)cc2)o1	> 50
Cc1cc2ccccc2n1CCNC(=O)c1ccccc1	> 50
CCn1nc(-c2ccccc2)c2nc3ccccc3nc21	> 50
CCCN1C(=O)/C(=C/C=C2\N(CC)c3ccccc3C2(C)C)SC1=S	> 50
CSc1ccccc1N=Cc1nc(-c2ccccc2)oc1O	> 50
Cc1cccc2cc(/C=C3\N=C(c4ccccc4)OC3=O)c(N3CCOCC3)nc12	> 50
CCn1c(O)c(/C=N/N=C/c2ccccc2)c2ccc(C3=NNC(=O)CC3)cc21	> 50
CCn1c2ccc(Cl)cc2c2nc3ccccc3nc21	> 50
CCSc1nnc(-c2sc3nnc(-c4ccccc4)c(-c4ccccc4)c3c2N)o1	> 50
CCOC(=O)N1CCN(C(=O)CSc2nnc(-c3c[nH]c4ccccc34)n2CCOC)CC1	> 50
O=C(CCN1C(=O)/C(=C/C=C/c2ccccc2)SC1=S)Nc1nccs1	> 50
COc1ccc(/C=c2\sc3nc(-c4ccccc4)c(-c4ccccc4)n3c2=O)cc1OC	> 50
COc1ccc(-n2c(NC(=O)c3ccc(Br)o3)c(C#N)c3nc4ccccc4nc32)cc1	> 50
O=C(Nc1cccc2c1CCCC2)c1cc([N+](=O)[O-])ccc1Cl	> 50
CCCCn1nc(-c2ccccc2)c2nc3ccccc3nc21	> 50
